Source: PubChem BioAssay (several laboratories)
In the library only some 1.4% were active in any assay of this set; here they are far more common.
Vc quorum ag = inducers of Vibrio cholerae quorum light production without autoinducers, primary screen, BH1578 luxS cqsA deficient, single point. activation, % at 18.7 µM. hit rate 0.16% among 350,000. V. cholerae BH1578 lux reporter, luminescence, 6 h; in the data active = activation mostly above about 9.7%, no sharp cut-off
PrP 5UTR inh = inhibition of PrP 5' UTR reporter expression; cell-based PrP 5' UTR mRNA reporter, plate reader; inhibition, % (test concentration not listed); hit rate 0.35% among 340,000; in the data active = inhibition above about 52%; also: 0 = median of the neutral control wells
FadD28 binding = inhibitors of FadD28 bisubstrate probe binding, primary screen, biochemical, fluorescence polarization, single point | Mycobacterium tuberculosis FadD28 fatty-acid-AMP ligase | inhibition, % at 12.5 µM | hit rate 0.22% among 360,000; in the data active = inhibition above about 8.5%, passing the limit was not always enough
PriA SSB inh = inhibitors of Klebsiella pneumoniae PriA binding to SSB C-terminal tail, primary screen, biochemical, AlphaScreen; PriA–SSB C-terminal tail interaction (Klebsiella pneumoniae); AlphaScreen SSBct-PriA binding, biotinylated peptide; inhibition, % at 33 µM; hit rate 0.6% among 430,000; in the data active = inhibition mostly above about 37%, no sharp cut-off; inactive = mostly below about 20%;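 also: plate controls were negative control peptide for no effect and reference peptide for full effect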
PrPC surface inh = inhibitors of human cell surface prion protein PrPC, primary screen, cell-based, TR-FRET. Major prion protein (Homo sapiens), P04156. TR-FRET read-out. inhibition, % at 13.8 µM. hit rate 0.43% among 370,000; in the data active = inhibition above about 24%; also: 0% = median of the test wells and 100% = reference compound wells
* hit, by the source's call; i = inactive; nt = no result shown; ! = not active in a repeat.

SMILES | Vc quorum ag | PrP 5UTR inh | FadD28 binding | PriA SSB inh | PrPC surface inh
CC1(C)CCC[C@@]2(C)CC=C(C(=O)O)[C@@H]3C[C@]312 | -1 | -11 | 9.1* | -7 | -1
COc1ccc(OC)c(Nc2nc(CC(=O)NCc3ccncc3)cs2)c1 | nt | nt | nt | 12 | nt
COC(=O)c1sc2cccc(F)c2c1S(=O)(=O)NCc1cccnc1 | nt | nt | nt | 52* | nt
Cc1ccc(-c2ccc(=O)n(Cc3nc(-c4ccccc4C)no3)n2)cc1C | nt | nt | nt | -15 | nt
O=C(Nc1nnc(-c2ccc(F)cc2)o1)C1CCCN1S(=O)(=O)c1cccs1 (stereo unspecified) | i | -26 | -1 | -4 | -3
Cc1ccc(Nc2nc(N)nc(-c3oc4ccccc4c3C)n2)cc1 | -1 | 70* | -4 | 0 | nt
COc1ccc(C)c2sc(N(CCN(C)C)C(=O)c3ccc4ccccc4c3)nc12 | -2 | 0 | -6 | 43*! | -3
COc1cc2c(cc1OC)C(COc1ccc([N+](=O)[O-])cc1)N(C(=O)c1cc([N+](=O)[O-])ccc1Cl)CC2 (stereo unspecified) | nt | nt | nt | -1 | nt
O=C(Cc1ccc(-n2c(=O)c3ccccc3n(Cc3ccc(F)cc3)c2=O)cc1)NCC1CCCO1 (stereo unspecified) | 0 | -19 | -4 | -17 | -9
CCOc1ccccc1/C=N/Nc1ccc(S(=O)(=O)Nc2ccccc2OC)cc1[N+](=O)[O-] | nt | nt | nt | i | nt
COc1ccc2[nH]c3c(NCCCOC(C)C)ncnc3c2c1 | i | -48 | 1 | 7 | 6
COc1cc(C(=O)Nc2ccc(Nc3ccccc3)cc2)cc(OC)c1OC | 0 | -9 | 7 | 43* | -1
COc1ccc(-c2ccc(=O)n(CCCC(=O)NCc3cccs3)n2)cc1 | nt | nt | nt | -3 | nt
Cc1ccc(Cn2c(SCC(=O)Nc3ncn[nH]3)nc3ccccc3c2=O)cc1 | nt | nt | nt | 90* | nt
CCn1nc(-c2ccccc2)nc2c(=O)n(C)c(=O)nc1-2 | i | -48 | nt | -22 | nt
CCCOc1ccc(-c2nc(C#N)c(N3CCC(C(N)=O)CC3)o2)cc1 | -2 | -14 | -3 | -4 | -1
Cc1nc(C)c(-c2csc(Nc3ccc(O)c(C(=O)O)c3)n2)s1 | -1 | -41 | 17* | 6 | -6
CCOc1cc(C=NNC(=O)CSc2nncn2C)ccc1OCc1ccccc1 | nt | nt | nt | -1 | nt
Cc1cccc(NC(=O)CN2C(=O)N/C(=C\c3cccn3-c3cccc(C(=O)O)c3)C2=O)c1 | 0 | -19 | 18* | 14 | 6
Cc1ccsc1C=NNc1nc(=O)[nH]nc1C | nt | nt | nt | 67* | nt
Cc1cccc(NC(=O)NCCc2ccc3c(c2)CCCN3C)c1 | nt | nt | nt | 56* | nt
Cc1cc2cc(CNC(=O)NC3CCCCC3)ccc2n1C | 0 | -6 | 5 | 45*! | 9
OCc1ccc(O)c2ncccc12 | nt | 8 | -2 | 80* | -6
c1ccc(Sc2ncnc3ccccc23)cc1 | -1 | -30 | -1 | 4 | -2
O=C(Nc1nc(C(=O)Nc2ccc(S(=O)(=O)Nc3nccs3)cc2)co1)c1ccsc1 | nt | nt | nt | -12 | nt
SMILES | Vc quorum ag | PrP 5UTR inh | FadD28 binding | PriA SSB inh | PrPC surface inh
Cc1nnsc1C(=O)Nc1nc(-c2ccccn2)cs1 | nt | nt | nt | 136* | nt
COC(=O)c1sc(-c2ccccc2)cc1NC(=O)c1ccc(Cl)cc1 | nt | nt | nt | -12 | nt
CCOCC(=O)NCCOc1ccc2nnc(-c3cccc(OC)c3)n2n1 | nt | nt | nt | -11 | nt
COc1ccccc1NS(=O)(=O)c1ccc(NN=Cc2ccccc2OCC(=O)O)c([N+](=O)[O-])c1 | nt | nt | nt | 42* | nt
CSc1ccc(/C=C/C(=O)OCC(=O)N2CCN(S(=O)(=O)c3ccc(C)cc3C)CC2)cc1 | i | -9 | 0 | 2 | 1
CCCn1c(=O)[nH]c(=O)c2c1nc(-c1ccc(C#N)cc1)n2CCOC | 0 | -23 | -3 | 0 | 0
CSC(=NCc1ccc(F)cc1)NS(=O)(=O)c1cccs1 | 0 | -16 | -2 | -13 | -3
O=C(Nc1ccc2c(c1)OCO2)c1ccc(=O)n(Cc2cccc(F)c2)n1 | nt | nt | nt | 17* | nt
C[C@H]1CN([C@@H](C)CO)C(=O)c2cccc(NC(=O)c3ccncc3)c2O[C@H]1CN(C)C(=O)Nc1ccccc1 | i | -7 | -3 | -5 | -3
Cc1cc2cc(CNC(=O)NC3CCCCC3)ccc2[nH]1 | i | -28 | -3 | 53* | 1
Cc1ccc(-c2csc(NS(=O)(=O)c3cccc(F)c3)n2)o1 | -4 | -14 | 16* | -5 | 7
O=C(Cc1ccc(Br)cc1)NCc1cncc(-c2ccsc2)c1 | nt | nt | nt | -14 | nt
COc1ccc(OC)c(N2C(=O)NC(=O)/C(=C/c3ccc([N+](=O)[O-])s3)C2=O)c1 | 1 | -9 | 21* | 21 | -6
CC(NC(=O)Nc1nnc(C(F)(F)F)s1)(C(F)(F)F)C(F)(F)F | 0 | -21 | 1 | -9 | 57*
COc1cccc(C=NNc2nc(Nc3ccc([N+](=O)[O-])cc3)nc(N3CCCC3)n2)c1O | nt | nt | nt | 21 | nt
Cc1c(-c2cc(Br)ccc2O)nc2cc3c(cc2c1C)OCO3 | i | -13 | 29* | 5 | -5
CC1(C)C(C=C(Cl)Cl)C1C(=O)Nc1ccc(N=Nc2ccccc2)cc1 (stereo unspecified) | nt | nt | nt | 11 | nt
CCOc1ccc(Nc2nc(Nc3ccc(C)c(C)c3)nc(N3CCCC3)n2)cc1 | nt | nt | nt | 1 | nt
COc1ccc(OCc2nnc(SCC(=O)NCC3CCCO3)n2N)cc1 (stereo unspecified) | -1 | -8 | 0 | -1 | -2
O=c1ccc(-c2cccs2)nn1CCNS(=O)(=O)c1ccc(C(F)(F)F)cc1 | nt | nt | nt | -10 | nt
Cc1cc(Nc2ccccc2)c2c([N+](=O)[O-])ccc(C)c2n1 | -2 | -13 | -4 | 60* | -4
C=C1C(=O)O[C@@H]2C[C@@H](C)[C@@H]3C4OC4C(=O)[C@@]3(C)[C@@H](O)[C@H]12 (stereo partly specified) | -1 | -58 | -1 | -23 | 36*
O=C(CN1C(=O)S/C(=C\c2cc(Cl)c(O)c(Cl)c2)C1=O)Nc1ccccc1 | 0 | -10 | 76* | 2 | 5
CCNC(=O)CC1SC(=NN=C(C)c2ccccc2)NC1=O (stereo unspecified) | nt | nt | nt | -4 | nt
CS(=O)(=O)c1ccc(C(=O)Nc2nc(-c3ccccn3)cs2)cc1 | nt | nt | nt | 75* | nt
SMILES | Vc quorum ag | PrP 5UTR inh | FadD28 binding | PriA SSB inh | PrPC surface inh
Cc1nc2c(Cl)cccc2c2c1CC(CBr)O2 (stereo unspecified) | 0 | -4 | -2 | -16 | 11
Oc1ccc(/C=N/N(Cc2ccccc2)c2ccccc2)c(O)c1O | -1 | -28 | 16* | nt | -2
COc1ccccc1C1=NNC(=Nc2cccc(S(=O)(=O)N(C)C)c2)SC1 | 0 | -31 | -3 | 43* | 20
CC(=O)c1cccc(NC(=O)Cn2cc(S(=O)(=O)Cc3ccccc3)c3ccccc32)c1 | nt | nt | nt | 2 | nt
CCc1ccc(C(=O)Nn2c(C)nc3ccccc3c2=O)cc1 | -1 | 10 | -1 | -14 | 13
Cc1nnc(NC(=O)COc2ccc3c(C)cc(=O)oc3c2)s1 | -1 | -4 | -1 | -8 | -4
CC(=O)Nc1ccc(SCC(=O)Nc2ccc(C)c(Cl)c2)nn1 | nt | nt | nt | -15 | nt
CC(=O)Nc1ccc(N=C(C2=C(O)c3ccccc3C2=O)c2ccccc2)cc1 | 0 | -57 | 14* | 68 | -12
CS(=O)(=O)Nc1cccc(C2=NN(C(=O)c3ccco3)C(c3ccccc3F)C2)c1 (stereo unspecified) | nt | nt | nt | 58* | nt
Cc1ccoc1C(=O)Nc1ccc2ccccc2c1 | i | 10 | -5 | -2 | -29
Cc1cccc(C(=O)N[C@H](C(=O)Nc2nnc(C3CC3)s2)C(C)C)c1 | 0 | -11 | -4 | -4 | -2
O=C(NCCn1nc(-c2cccnc2)n(C2CC2)c1=O)Nc1ccccc1Cl | nt | nt | nt | 1 | nt
O=C(O)c1ccccc1NS(=O)(=O)c1ccc(NNC(=S)Nc2ccc(OC(F)F)cc2)c([N+](=O)[O-])c1 | 0 | -12 | 55* | 66 | -36
CN(C)c1cc2c3ccccc3n(C)c2cc1N | -1 | 8 | 0 | 66* | -4
O=C(NCc1ccccn1)C1CCC(=O)N1C1CCCCC1 (stereo unspecified) | 0 | -4 | -2 | 104* | 0
CCN1CCSc2ccc(C(=O)NCc3cc(Br)ccc3OC)cc21 | 0 | -8 | -3 | 9 | 11
